Compound activity as filed in PubChem BioAssay.
A selection: hits, their analogues and other compounds. The true share with any hit is near 4.1%.
DAX1 inh-1: DAX1 (NR0B1) inhibitors, primary screen, cell-based, HEK293, Gal4-DAX1, luciferase luminescence | HEK293 Gal4-DAX1 luciferase reporter | AID 504766, 2011 | Nuclear receptor subfamily 0 group B member 1 (Homo sapiens), P51843 | 340,000 tested, 0.99% active | inhibition, % at 6.75 µM;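 active = inhibition above the mean over all tested compounds plus 3 SD, cut at about 4.2% in these data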;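 note: 0% = DAX1-transfected cells with DMSO and 100% = empty-vector control cells with DMSO; inhibition shows as a rise in luminescence from relieved DAX1 repression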
Target sequence (P51843 207-470 limits assumed): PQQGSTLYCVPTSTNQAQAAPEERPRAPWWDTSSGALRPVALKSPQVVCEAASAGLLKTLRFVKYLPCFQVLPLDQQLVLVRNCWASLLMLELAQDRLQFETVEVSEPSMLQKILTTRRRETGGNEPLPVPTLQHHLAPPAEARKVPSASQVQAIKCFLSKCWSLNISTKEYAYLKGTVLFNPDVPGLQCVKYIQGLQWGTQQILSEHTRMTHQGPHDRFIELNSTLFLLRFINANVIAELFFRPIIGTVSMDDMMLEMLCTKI
DAX1 inh-2: DAX1 (NR0B1) inhibitors on StAR promoter, primary screen, cell-based, luminescence, SF-1 (NR5A1), full-length DAX-1. HEK293T StAR-luciferase reporter, SF-1/DAX-1 repression relief. inhibition, % at 6.8 µM. 370,000 tested, 1.1% active;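 active = inhibition above the mean over all tested compounds plus 3 SD, cut at about 3.6% in these data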;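 note: 0% = DAX-1 cells with DMSO and 100% = cells lacking DAX-1 with DMSO; higher inhibition means more luminescence from relief of DAX-1 repression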
ssDAF-12 act: S. stercoralis DAF-12 nuclear receptor activators, primary screen, cell-based, luminescence, HEK293, GRIP1 co-expression, lit1-tk-luc | activation, % at 6.8 µM | HEK293 ssDAF-12/GRIP1 lit1-tk-luc reporter; % of 3 µM dafachronic acid response | AID 652126, 2013 | 370,000 tested, 1% active | Nuclear hormone receptor DAF-12 (Strongyloides stercoralis);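 active = activation above the mean over all tested compounds plus 3 SD, cut at about 0.9% in these data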;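 note: 0% = DMSO-only wells and 100% = 3 µM delta7-dafachronic acid wells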
hgDAF-12 ag: H. glycines DAF-12 receptor agonists, primary screen, cell-based, luminescence, HEK293, GAL4 fusion, UAS-luciferase. Nuclear hormone receptor DAF-12 (Heterodera glycines), GAL4 fusion. AID 687014, 2013. 370,000 tested, 1.8% active. HEK293 GAL4-hgDAF12 UAS-luciferase reporter, agonist luminescence; normalized to butyrate control. activation, % at 6.8 µM;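 active = activation above a cutoff set at the mean of all screened compounds plus 3 SD, cut at about 10% in these data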;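 note: 0% = DMSO wells and 100% = sodium butyrate wells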
hcDAF12 agonist: H. contortus DAF-12 nuclear receptor activators, primary screen, cell-based, luminescence, HEK293, lit1-tk-luc reporter; activation, % at 6.8 µM; 370,000 tested, 1.4% active; HEK293 hcDAF-12 lit1-tk-luc reporter; 0% DMSO, 100% Δ7-dafachronic acid;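 active = activation above the mean of all tested compounds plus 3 SD, cut at about 5.5% in these data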;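 note: 100% = response to 3 µM Δ7-dafachronic acid high control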
DAX1 inh confirm: DAX1 (NR0B1) inhibitors relieving SF-1 repression, confirmation, cell-based, luminescence, HEK293T, full-length DAX-1, SF-1 activated StAR promoter | shares compounds with DAX1 inh-2 | HEK293T StAR-promoter luciferase reporter, SF-1/DAX-1 repression | inhibition, % at 6.8 µM | 2,400 tested, 87% active;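 active = inhibition above the average of every tested compound plus 3 SD, cut at about 3.8% in these data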;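 note: 0% = DAX-1 cells with DMSO and 100% = no DAX-1 control cells with DMSO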
Target sequence (P51843 whole entry, looked up): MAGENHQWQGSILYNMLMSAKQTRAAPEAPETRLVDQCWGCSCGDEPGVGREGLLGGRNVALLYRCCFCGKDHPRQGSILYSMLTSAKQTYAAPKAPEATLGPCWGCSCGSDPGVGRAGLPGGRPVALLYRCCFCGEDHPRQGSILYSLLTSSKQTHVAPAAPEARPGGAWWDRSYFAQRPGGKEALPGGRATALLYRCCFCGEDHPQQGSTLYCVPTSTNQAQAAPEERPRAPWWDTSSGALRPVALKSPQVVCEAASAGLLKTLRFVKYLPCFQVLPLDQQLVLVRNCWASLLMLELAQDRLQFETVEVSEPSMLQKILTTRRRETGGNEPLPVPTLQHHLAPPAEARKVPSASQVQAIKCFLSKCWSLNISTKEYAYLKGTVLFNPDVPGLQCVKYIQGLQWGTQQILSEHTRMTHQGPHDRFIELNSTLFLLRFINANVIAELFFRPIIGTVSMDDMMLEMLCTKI
SF1 AF2mut Luc: StAR reporter signal changes without DAX1, counter-screen for DAX1 inhibitor project, cell-based, luminescence, AF-2 mutant SF-1, transactivation; shares compounds with DAX1 inh-2; HEK293 StAR-luciferase, SF-1 AF2 mutant; inhibition, % at 6.8 µM; 2,400 tested, 78% active;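 active = inhibition above the mean of all tested compounds plus 3 SD, cut at about 3% in these data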;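 note: 0% = DAX-1 transfected cells with DMSO and 100% = cells without DAX-1 with DMSO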
LXRb hcDAF ctr: LXR agonists, Gal4 luciferase reporter, confirmation, counter-screen for hcDAF-12 agonist project, cell-based, luminescence, HEK293, H. contortus campaign | activation, % at 6.8 µM | shares compounds with hcDAF12 agonist | HEK293 Gal4-LXR tk-luc reporter, 24 h; normalized: DMSO 0%, positive control 100% | 3,400 tested, under 10 active;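 active = mean percent activation of the reporter above a cutoff set as the average over tested compounds plus their standard deviation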
hcDAF12 ag: H. contortus DAF-12 receptor agonists, confirmation, cell-based, luminescence, HEK293, lit1-tk-luc, triplicate; activation, % at 6.8 µM; HEK293 hcDAF-12 lit1-tk-luc reporter; % of Δ7-dafachronic acid response; AID 743032, 2013; 3,400 tested, 61% active; shares compounds with hcDAF12 agonist;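 active = mean activation across triplicate tests above the threshold derived from the earlier primary screen, cut at about 5.5% in these data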;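 note: 0% = DMSO only wells and 100% = 3 µM Δ7-dafachronic acid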
hgDAF12 conf: H. glycines DAF-12 receptor agonists, confirmation, cell-based, luminescence, HEK293, GAL4-LBD fusion; shares compounds with hgDAF-12 ag; HEK293 GAL4-hgDAF12 luciferase reporter, agonist mode; percent of butyrate response; activation, % at 6.8 µM; 3,300 tested, 80% active; AID 743050, 2013;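 active = mean activation over triplicate wells above the hit cutoff derived from the earlier primary screen, cut at about 11% in these data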;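 note: 0% = DMSO low control and 100% = 2 mM sodium butyrate high control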
LXR ag 2: LXR agonists, Gal4 luciferase reporter, confirmation, counter-screen for hgDAF-12 agonist project, cell-based, luminescence, HEK293, H. glycines campaign; 24 h; activation, % at 6.8 µM; 3,300 tested, under 10 active; shares compounds with hgDAF-12 ag;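 active = mean activation of the triplicate above a set limit carried over from the primary screen, none filed active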
Starred values were filed as active, the others as inactive; / = not tested or not shown.

SMILES | DAX1 inh-1 | DAX1 inh-2 | ssDAF-12 act | hgDAF-12 ag | hcDAF12 agonist | DAX1 inh confirm | SF1 AF2mut Luc | hgDAF12 conf | LXR ag 2 | others
Cc1ccc(Cc2c(-c3ccc(F)cc3)nc3ccc(Cl)cn23)cc1 | 3 | 2 | 1 | 3 | 1 | / | / | / | /
O=C(Nc1ccc(Cl)cc1)c1ccc(Br)cc1F | 4 | 7.5* | 1 | 18* | 9.6* | 11* | 7.5* | 20* | 1 | LXRb hcDAF ctr=1;hcDAF12 ag=6
CN(C)c1nc(-c2ccccc2)ns1 | 1 | 0 | -1 | 1 | 0 | / | / | / | /
CCOC(=O)CSc1nc2cc(OC)ccc2cc1C#N | 2 | 4.8* | 1 | 13* | 7.2* | 15* | 8.1* | 20* | 1 | LXRb hcDAF ctr=1;hcDAF12 ag=5
COc1ccc(-c2cn3cccc(C)c3n2)cc1F | 2 | 5.0* | 1.0* | 18* | 7.9* | 14* | 9.0* | 16* | 1 | LXRb hcDAF ctr=1;hcDAF12 ag=5
Cc1ccsc1C(=O)N/N=C/C=C/c1ccccc1[N+](=O)[O-] | 0 | 1 | -1 | 5 | 0 | / | / | / | /
COc1ccc(Nc2c(C3CC3)nc3nc(C)cc(C)n23)cc1 | / | 0 | 1 | -1 | 3 | / | / | / | /
COc1cccc(NC(=O)N2CCCCCC2)c1 | 1 | 4.6* | -1 | 5 | 7.7* | 5.7* | 4.0* | / | / | LXRb hcDAF ctr=0;hcDAF12 ag=1
O=c1cc(-c2ccccc2)[nH]n1-c1nc2ccccc2s1 | 1 | 1 | 0 | 3 | 4 | / | / | / | /
C/C(C=NNC(=O)CSc1nc2ccccc2n1Cc1ccccc1Cl)=C\c1ccccc1 | / | 0 | -1 | 0 | 0 | / | / | / | /
COc1cc(N/N=C/c2ccc(N(C)C)cc2)ncn1 | -2 | 10* | 1 | 12* | 11* | 12* | 4.3* | / | / | LXRb hcDAF ctr=2;hcDAF12 ag=8.4*
O=C(c1[nH]c(C(F)(F)F)nc1-c1ccccc1)N1CCc2ccccc2C1 | / | 2 | -1 | 6 | 1 | / | / | / | /
C/C(=N\NC(=O)c1cc(C)oc1C)c1ccc2c(c1)OCO2 | 0 | 0 | -1 | 0 | -3 | / | / | / | /
Cc1ccc(Cc2c(-c3ccccc3)nc3ccc(Br)cn23)cc1 | 0 | 2 | 0 | 7 | 2 | / | / | / | /
CCOC(=O)c1sc(NC(=O)CCN2CCN(CC)CC2)c(C(=O)OCC)c1C | -1 | -1 | -2 | 1 | -3 | / | / | / | /
CCOc1ccc(NC(=O)CN(C)C(=O)CCNC(=O)c2ccco2)cc1OCC | 0 | 1 | 0 | 3 | 0 | / | / | / | /
c1ccc2sc(Nc3nc4cc5c(cc4s3)OCO5)nc2c1 | 3 | 5.4* | 2.3* | 18* | 7.4* | 12* | 7.8* | 17* | 1 | LXRb hcDAF ctr=1;hcDAF12 ag=8.2*
COc1ccc(CN(CC#Cc2ccc(C)cc2)C(N)=NC(=O)CCc2ccccc2)c(OC)c1 | / | -2 | -1 | 0 | 1 | / | / | / | /
COc1cc(OC)cc(C(=O)Oc2ccc(/C=N/Nc3nc4ccccc4s3)cc2OC)c1 | 3 | 0 | 0 | -5 | 2 | / | / | / | /
Cn1nccc1C(=O)N1CCN(S(=O)(=O)c2ccc(Br)s2)CC1 | 0 | 1 | -1 | 1 | -1 | / | / | / | /
O=C(Cc1ccccc1)N/N=C/c1ccc(OCC(=O)Nc2ccccc2)cc1 | 1 | -1 | -1 | 0 | -1 | / | / | / | /
N#C/C(=C\c1ccc(-c2ccc(C(=O)O)cc2)o1)C(=O)NCC1CCCO1 (stereo not given) | 1 | / | / | / | / | / | / | / | /
Cc1ccc(Cc2c(-c3ccc(F)cc3)nc3cc(C)ccn23)cc1 | 3 | 6.6* | 0 | 17* | 2 | 0 | 0 | 7 | 0
COc1ccccc1C(=O)N1CCN(C(=O)[C@H]2O[C@@H](n3ccc(N)nc3=O)[C@H](O)[C@@H]2O)CC1 | / | 1 | -1 | 0 | 0 | / | / | / | /
C(=N\Nc1nc2ccccc2s1)/c1ccc2c(c1)OCO2 | 2 | 8.2* | 4.5* | 17* | 17* | 19* | 12* | 24* | 1 | LXRb hcDAF ctr=2;hcDAF12 ag=9.6*
SMILES | DAX1 inh-1 | DAX1 inh-2 | ssDAF-12 act | hgDAF-12 ag | hcDAF12 agonist | DAX1 inh confirm | SF1 AF2mut Luc | hgDAF12 conf | LXR ag 2 | others
CCOC(=O)CSc1nc2ccc(C)cc2cc1C#N | 4 | 5.6* | 0 | 14* | 8.9* | 13* | 10.0* | 20* | 1 | LXRb hcDAF ctr=1;hcDAF12 ag=4
Oc1ccc(Br)cc1-c1cc(-c2ccco2)[nH]n1 | 0 | 1 | 0 | 6 | 3 | / | / | / | /
CN1CCn2cnc(C(=O)Nc3ccc(CNC(=O)OC(C)(C)C)cc3)c2C1=O | 2 | 0 | -1 | -2 | 0 | / | / | / | /
Cn1nnc2cc(NC(=O)Nc3ccccc3F)ccc21 | 2 | 7.4* | 0 | 15* | 4 | 9.8* | 4.4* | 14* | 1
CCCC(=O)NCc1nc2ccccc2n1C | 0 | 0 | -1 | 0 | 1 | / | / | / | /
CCc1ccc(NC(=O)c2noc3c2CCC3)cc1 | -2 | 5.7* | 1.4* | 12* | 9.3* | 21* | 7.9* | / | / | LXRb hcDAF ctr=2;hcDAF12 ag=14*
